Among the data in PubChem BioAssay (Tox21) are Potency values, retold here.

The nature of assay [1]: cAMP Responsive Elements (CRE) small molecule antagonists, cell-based qHTS assay: qHTS cell viability counter screen (AID 2060913). Note: nearly all actives have a fitted effect of over 40% in size. As to conditions: CRE-bla HEK293T viability, CellTiter-Glo luminescence, 5 h; series mostly up to 92.4 µM. In short, it runs like this:
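HEK293T CRE-bla, 2,000 cells/well, 18 h preincubation; cpd in DMSO + NKH477 0.25 uM final, 3 h 37 C/5% CO2; LiveBLAzer 2 h RT, then CellTiter-Glo 30 min RT, luminescence.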
(In qHTS, concentration-response curves come from the screen itself.)

Assay [2] can be described thus: cAMP Responsive Elements (CRE) small molecule agonists, cell-based qHTS assay: qHTS cell viability counter screen (AID 2060914). Note: nearly all actives have a fitted effect of over 50% in size. As to conditions: CRE-bla HEK293T viability, CellTiter-Glo luminescence, 5 h; series mostly up to 92.4 µM. An outline of the steps:
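Luminescence read-out (CellTiter-Glo, 30 min RT) of ATP-based viability in CRE-bla HEK 293T cells, run in the same wells as the β-lactamase reporter assay after 3 h compound treatment at 37 °C.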

Records with an inconclusive call do not appear. Where a call stands in place of a potency, no number is given. Calls of active or inactive are those of the source. Calls come from the whole dose curve; as a rule, active = well fitted cell-killing curve with a large enough effect in the repeat runs; inconclusive = weak or mixed curves, or effect the other way; inactive = flat fitted curve, though single readings scatter.

With `C=C(C)C(=O)Nc1ccc(Cl)c(Cl)c1`, the Potency entry in assay [1] and in assay [2] was “inactive” each time.
For the compound `CCCCCC(=O)O[C@]1(C(C)=O)CC[C@H]2[C@@H]3CCC4=CC(=O)CC[C@]4(C)[C@H]3CC[C@@]21C`, the Potency result in assay [1] and in assay [2] was “inactive” each time.
On to `COc1ccc2cc([C@H](C)C(=O)O)ccc2c1`, for which the Potency result in assay [1] and in assay [2] was “inactive” each time.
For `CC(C)(Cc1c[nH]c2ccccc12)NCC(O)COc1ccccc1C#N` (stereo not given), the Potency entry in assay [1] and in assay [2] was “inactive” in each case.
Take `CC12CCC(CC1)C(C)(C)O2`: the Potency result in assay [1] and in assay [2] was “inactive” in each case.
`CO/N=C(\C(=O)N[C@@H]1C(=O)N2C(C(=O)O)=C(CSc3nc(=O)c(O)nn3C)CS[C@H]12)c1csc(N)n1`: the Potency entry in assay [1] and in assay [2] was “inactive” in each case.
Take `CC(=O)/C=C/C1=C(C)CCCC1(C)C`: the Potency entry in assay [1] and in assay [2] was “inactive” each time.
For the compound `C=CCCCCCCC=C`, the Potency entry in assay [1] and in assay [2] was “inactive” in each case.
Turning to `CCC1CCCCC1`, the Potency result in assay [1] and in assay [2] was “inactive” throughout.
Regarding `CCCCC=O`, the Potency entry in assay [1] and in assay [2] was “inactive” in each case.
On to `CC1(C)C(=O)NC(=O)N1CO`, for which the Potency entry in assay [1] and in assay [2] was “inactive” throughout.
With `CCCCC(CC)COC(C)=O` (stereo not given), the Potency result in assay [1] and in assay [2] was “inactive” throughout.
For `[O-][n+]1ccc(Cl)cc1`, the Potency entry in assay [1] and in assay [2] was “inactive” each time.
With `CCOC(=O)CCc1ccccc1`, the Potency entry in assay [1] and in assay [2] was “inactive” in each case.
On to `CCC(C)(C)C1CCC(OC)CC1` (stereo not given), for which the Potency entry in assay [1] and in assay [2] was “inactive” throughout.
On to `N[C@H]1C(O)O[C@H](CO)[C@H](O)[C@@H]1O` (stereo not given in full), for which the Potency entry in assay [1] and in assay [2] was “inactive” in each case.
Regarding `O=C(Nc1ccc2c(O)c(N=Nc3ccc(N=Nc4ccc(S(=O)(=O)O)cc4)cc3)c(S(=O)(=O)O)cc2c1)c1ccccc1`, the Potency result in assay [1] and in assay [2] was “inactive” throughout.
For the compound `CCCOC(OCCC)OCCC`, the Potency result in assay [1] and in assay [2] was “inactive” in each case.
As for `COc1ccc(NC(=O)CC(C)=O)cc1`, the Potency entry in assay [1] and in assay [2] was “inactive” in each case.
Consider `CC1(C)O[C@@H]2[C@@H](CO[C@@]3(COS(N)(=O)=O)OC(C)(C)O[C@@H]23)O1`, for which the Potency entry in assay [1] and in assay [2] was “inactive” throughout.
